Assay outcomes (PubChem BioAssay)
HT1080 IDH1KD tx = qHTS for induction of synthetic lethality in tumor cells producing 2HG: qHTS for the HT-1080-IDH1KD cell line. HT-1080 IDH1 knockdown viability, ATP luminescence, 48 h. Potency, µM (highest dose often 46.1 µM), actives largely listed as cytotoxic. 2% of 360,000 active
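Using the IDH1-knockdown HT-1080 line run in the same batch and compound series as the NT line, viability after 48 h at 37 °C was determined by CellTiter-Glo luminescence and expressed as % activity.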
HepG2 viability = qHTS for Inhibitors of TGF-b: Cytotox Counterscreen; 0.76% of 410,000 active; Potency, µM (highest dose often 46.1 µM), hits mostly cytotoxic; AID 588856, 2011; HepG2 CAGA-GFP viability, ATP luminescence, 18 h
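CellTiter-Glo luminescence gave cytotoxicity after 18 hours at 37 degrees C. The cells were HepG2 CAGA-GFP in 1% FBS DMEM, stimulated with 500 pg/mL TGF-beta after compound addition. %Activity was normalised to no-cell wells (complete cell-killing) and DMSO (no toxicity), and curves were fitted and classified.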
HT1080-NT tox = qHTS for induction of synthetic lethality in tumor cells producing 2HG: qHTS for the HT-1080-NT fibrosarcoma cell line; HT-1080-NT fibrosarcoma viability, CellTiter-Glo ATP luminescence, 48 h; Potency, µM (highest dose often 46.1 µM), hits mostly cytotoxic; 1.6% of 360,000 active;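 also: NT is the 2HG producing partner of a matched IDH1 knockdown line; nearly all actives have a fitted effect of over 55% in size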
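Fibrosarcoma NT cells, 750 per well in 5% FBS RPMI, were exposed to compound for 48 hours. Viability: CellTiter-Glo luminescence.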
Giardia kill = Small Molecules that selectively kill Giardia lamblia: qHTS; Giardia lamblia trophozoite viability; activity change, % at 7.66 µM, hits read low; 0.15% of 340,000 active; in the data active = activity change below about -80%; inconclusive = between about -30% and that limit;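 also: parasites exposed to compound for two days anaerobically before the ATP read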
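Compounds were tested on trophozoites seeded at 100 cells/well and held 48 hrs at 37 deg C anaerobically. An ATP-based luminescent kit measured the remaining live cells.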
TGFb inhibitor = qHTS for Inhibitors of TGF-b. HepG2 CAGA-GFP TGF-b/SMAD3 reporter, GFP fluorescence, 18 h; TGF-beta stimulated, 500 pg/mL final. Potency, µM (titrated, usually from 46.1 µM), usual class: inhibitors. 1.2% of 410,000 active; also: nearly all actives have a fitted effect of over 65% in size
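Per well, imaged GFP fluorescence of HEPG2 CAGA-GFP cells gives the signal; cells get compound, then TGF-beta (500 pg/mL final), 18 h at 37 degrees C; %Activity versus -TGF-beta and +DMSO controls.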
IL1B secr inh = qHTS for Inhibitors of Inflammasome Signaling: IL-1-beta AlphaLISA Primary Screen. AID 743279, 2014. 4.7% of 360,000 active. THP-1 LPS/ATP IL-1B secretion, AlphaLISA, 16 h; hits give low values. activity change, % at 57.5 µM; in the data active = activity change below about -50%; inconclusive = mostly about -30% to -49%
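THP-1 cells pretreated 1 hr with compounds (up to 57.5 uM final), then stimulated with LPS (250 ng/mL final) plus ATP (1.25 mM final); secreted IL-1B measured by AlphaLISA after 16 hr, decreased signal indicating inhibition.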
Numbers stand for hits; . = inactive; ? = inconclusive; / = no result shown; ! = not active in a repeat; [ ] = another dose, or the depositor's remark. Most compounds without a hit are left out; they make up all but 6.5% or so of the library. Unless noted, calls follow the shape of the dose curve; as a rule, active = well fitted curve in the direction sought with a large enough effect; inconclusive = small, poorly fitted or top-dose-only effect, or another doubt; inactive = no such curve, though single readings can be large; an effect the other way counts as inactive or inconclusive.

SMILES	HT1080 IDH1KD tx	HepG2 viability	HT1080-NT tox	Giardia kill	TGFb inhibitor	IL1B secr inh
O=C(CSc1nnnn1-c1ccccc1)N1CCCc2ccccc21	.	.	.	.	.	-55.0
CC(C)CCN(C(=S)Nc1cccc(F)c1)C1CCN(C(C)C)CC1	.	.	.	.	.	-92.0
COc1cccc(/C=N/NC(=O)C(=O)N2CCCCCC2)c1O	13µM	.	?	.	.	.
CCCCc1ccc(NC(=O)CSc2nc(=O)n(CCCN3CCOCC3)c3c2CCC3)cc1	?	.	?	.	?	-83
O=C(CCOc1ccccc1)N1CCN(S(=O)(=O)c2cccs2)CC1	.	.	.	.	.	.
Cc1c(C(=O)OCC(=O)Nc2cccc(S(N)(=O)=O)c2)oc2c1ccc1ccccc12	?	.	.	.	?	.
Cc1ccc(S(=O)(=O)NNC(=O)c2ccncc2)cc1	.	.	.	.	.	.
COC(=O)C[C@@H]1CC[C@H](NC(=O)Nc2ccc(F)cc2)[C@@H](CO)O1	.	/	.	/	/	.
CCOC(=O)c1c(NC(=O)c2cccnc2)sc(C)c1C	.	.	.	.	.	-54
CCC(Sc1nc2sc(C(=O)OC)c(C)c2c(=O)n1N)C(=O)N(CC)CC (configuration not stated)	.	.	.	.	.	.
Cc1ccc(S(=O)(=O)/N=C(/Sc2ccccc2C(=O)O)c2ccccc2)cc1	.	.	.	?	.	.
C=CC[C@H](CC(=O)N(CCO)Cc1ccccc1)C(=O)NC[C@@H](OC(=O)[C@@H](CC=C)Cc1ccc(F)cc1)c1ccccc1	?	.	?	.	?	-69
COc1cc(OC)cc(C(=O)N/N=C(\C)CC(=O)Nc2ccccn2)c1	3.3µM	.	2.6µM	.	.	.
O=C(CN(Cc1ccccc1)S(=O)(=O)c1ccc2c(c1)OCCO2)Nc1ccc2c(c1)OCCO2	.	.	.	.	.	-52.7
CC(C)c1nc(SCC(=O)N2CC(=O)Nc3ccccc32)c2ccccc2n1	?	.	?	.	.	-99.3
CCOc1ccccc1N(CC(=O)N1CCCCCC1)S(=O)(=O)c1ccc(C)cc1	.	.	.	.	.	.
O=C(Nc1ncccn1)C1CCCN1S(=O)(=O)c1ccc(Cl)c(Cl)c1 (configuration not stated)	.	.	.	.	.	.
COC(=O)C[C@@H]1CC[C@H](NC(=O)Nc2ccc(OC)cc2)[C@@H](CO)O1	.	/	.	/	/	-56.9
O=[N+]([O-])c1ccc(O)c(/C=N/Nc2ccccn2)c1	10µM	.	12µM	.	?	-101
O=C(N/N=C/c1ccc([N+](=O)[O-])o1)c1ccc2c(c1)OCO2	?	11.2µM	?	-91.4	15.8µM	.
COc1cccc(/C=N/Nc2cc(-n3nc(C)cc3-c3ccccc3)ncn2)c1O	?	.	?	.	?	.
Cc1nnc(N2CCCCC2)c2ccccc12	.	.	.	.	.	.
O=C(CSc1nn(-c2ccc(F)cc2)c(=S)s1)N1CCN(C(=O)c2ccco2)CC1	.	.	.	.	?	-79
O=C(O)/C=C\C(=O)Nc1ccccc1C(=O)NCc1ccccc1	.	.	.	.	.	.
O=C(COc1ccc(Cl)cc1)N/N=C/CCc1ccccc1	.	.	.	.	.	.
O=C(NNC(=O)c1ccncc1)NC1CCCCC1	.	.	.	.	.	.
COc1cc(CC(=O)N/N=C/c2ccc([N+](=O)[O-])cc2)c([N+](=O)[O-])cc1OC	.	.	.	.	.	.
